# Reference: PubChem BioAssay (NCATS)
# Values joined by “and” are separate entries in the source; they are usually repeats but may differ in a detail not shown here. Equal entries are not always repeated. A number with no mark means an inactive call. Inconclusive results are not listed. A call without a number means that no potency is given here. Active and inactive are the calls of the source. Unless noted, calls come from the whole dose curve.
# Legend:
# [1] = target: Estrogen receptor (Homo sapiens) (UniProt P03372); experiment: qHTS assay for small molecule agonists of estrogen receptor alpha signaling (AID 588514); note: nearly all actives have a fitted effect of over 70% in size
# Chain of Estrogen receptor (Homo sapiens) (P03372 whole entry, looked up): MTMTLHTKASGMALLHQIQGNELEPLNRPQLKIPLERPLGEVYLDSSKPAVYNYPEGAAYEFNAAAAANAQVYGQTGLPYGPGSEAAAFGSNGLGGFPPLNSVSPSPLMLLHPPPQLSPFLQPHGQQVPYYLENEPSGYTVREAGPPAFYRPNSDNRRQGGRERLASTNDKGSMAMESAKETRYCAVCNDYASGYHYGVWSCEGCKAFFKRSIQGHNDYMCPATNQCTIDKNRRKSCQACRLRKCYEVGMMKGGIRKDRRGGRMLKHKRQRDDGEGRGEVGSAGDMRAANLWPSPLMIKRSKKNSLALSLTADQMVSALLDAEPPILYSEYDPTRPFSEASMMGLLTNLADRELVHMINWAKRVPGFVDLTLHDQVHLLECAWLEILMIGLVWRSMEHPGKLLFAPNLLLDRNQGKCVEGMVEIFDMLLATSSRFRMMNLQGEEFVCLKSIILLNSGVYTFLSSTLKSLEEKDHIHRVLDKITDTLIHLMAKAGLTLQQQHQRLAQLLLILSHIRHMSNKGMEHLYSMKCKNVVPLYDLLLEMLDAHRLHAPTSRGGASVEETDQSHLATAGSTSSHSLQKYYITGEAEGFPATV
# Outline: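 Cells were plated at 5000/well, incubated 4 hrs at 37 C, dosed with compound titration series, incubated 18 hrs at 37 C, loaded with CCF4 dye for 2 hrs at RT, then fluorescence was read.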
# [2] = target: Glucocorticoid receptor (Homo sapiens) (UniProt P04150); experiment: qHTS assay for small molecule agonists of glucocorticoid receptor signaling (AID 588532; active = well fitted curve in the direction sought with a large enough effect in the signal ratio, with a control signal flat; the % refers to the signal ratio); conditions: HeLa MMTV-bla, beta-lactamase ratio, agonist, 18 h; activation: stronger effect = higher value, percent of dexamethasone control, DMSO zero
# Chain of Glucocorticoid receptor (Homo sapiens) (P04150 whole entry, looked up): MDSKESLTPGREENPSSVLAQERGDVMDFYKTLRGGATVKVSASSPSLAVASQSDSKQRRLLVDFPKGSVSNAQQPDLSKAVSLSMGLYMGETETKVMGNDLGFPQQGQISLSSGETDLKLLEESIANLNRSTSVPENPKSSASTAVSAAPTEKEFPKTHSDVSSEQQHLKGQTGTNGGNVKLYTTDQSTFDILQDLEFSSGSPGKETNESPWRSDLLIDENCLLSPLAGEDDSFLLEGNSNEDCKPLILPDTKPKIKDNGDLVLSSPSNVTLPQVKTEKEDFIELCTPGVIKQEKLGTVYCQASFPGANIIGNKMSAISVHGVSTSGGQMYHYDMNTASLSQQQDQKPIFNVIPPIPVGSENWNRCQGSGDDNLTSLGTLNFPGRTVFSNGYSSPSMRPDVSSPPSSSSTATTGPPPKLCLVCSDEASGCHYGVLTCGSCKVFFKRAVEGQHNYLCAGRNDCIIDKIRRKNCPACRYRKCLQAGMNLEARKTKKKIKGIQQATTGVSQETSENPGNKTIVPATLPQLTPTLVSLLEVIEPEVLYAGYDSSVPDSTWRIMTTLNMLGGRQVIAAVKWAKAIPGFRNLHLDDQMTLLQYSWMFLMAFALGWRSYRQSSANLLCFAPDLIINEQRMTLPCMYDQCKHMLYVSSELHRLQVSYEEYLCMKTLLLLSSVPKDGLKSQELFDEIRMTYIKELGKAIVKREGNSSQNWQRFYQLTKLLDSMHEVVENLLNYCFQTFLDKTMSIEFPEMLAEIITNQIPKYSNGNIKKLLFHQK
# Outline: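 Using MMTV-bla HeLa cells in medium with 1% stripped FBS and 25 mM HEPES, compounds were titrated and incubated overnight-length (18 h). Beta-lactamase cleavage of CCF4 was quantified by dual-emission fluorescence.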
# [3] = target: Glucocorticoid receptor (Homo sapiens) (UniProt P04150); experiment: qHTS assay for small molecule antagonists of glucocorticoid receptor signaling (AID 588533; active = well fitted inhibition curve with a large enough effect in the signal ratio, with a control signal flat, not every such curve was filed as active; the % refers to the signal ratio;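 note: cells stimulated with 2 nM dexamethasone as agonist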)
# Outline: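 Antagonist-mode qHTS: compound titrations added to GRE-bla HeLa cells, then dexamethasone 2 nM final; 18 h, 37 C. CCF4 FRET fluorescence normalized to dexamethasone and DMSO; IC50 from Hill fit.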
# [4] = target: Peroxisome proliferator-activated receptor delta (Homo sapiens) (UniProt Q03181); experiment: qHTS assay for small molecule antagonists of peroxisome proliferator-activated receptor delta signaling (AID 588535; active = well fitted inhibition curve with a large enough effect in the signal ratio, with a control signal flat, not every such curve was filed as active; the % refers to the signal ratio)
# Chain of Peroxisome proliferator-activated receptor delta (Homo sapiens) (Q03181 whole entry, looked up): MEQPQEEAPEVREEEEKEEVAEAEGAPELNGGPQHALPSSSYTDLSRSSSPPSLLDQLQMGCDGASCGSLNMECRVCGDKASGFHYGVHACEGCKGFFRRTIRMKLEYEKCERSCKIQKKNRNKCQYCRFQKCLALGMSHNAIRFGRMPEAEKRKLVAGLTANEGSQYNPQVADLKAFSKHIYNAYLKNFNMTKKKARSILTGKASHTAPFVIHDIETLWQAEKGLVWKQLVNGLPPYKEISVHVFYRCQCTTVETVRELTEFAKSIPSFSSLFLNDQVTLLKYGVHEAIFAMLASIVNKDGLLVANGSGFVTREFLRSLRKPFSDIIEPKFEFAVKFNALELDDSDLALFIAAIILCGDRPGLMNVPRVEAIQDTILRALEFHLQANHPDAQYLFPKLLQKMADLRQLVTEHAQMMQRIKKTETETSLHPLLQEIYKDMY
# Outline: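 HEK293T PPAR-delta-UAS-bla cells, 4000/well, 2% charcoal/dextran FBS; 5 h 37 C; cpd titration; 18 h 37 C; CCF4 2 h RT; FI 460/530 nm; Hill fit → IC50, efficacy.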
# [5] = qHTS assay for small molecule agonists of the antioxidant response element (ARE) signaling pathway (AID 651741; active = well fitted activation curve with a large enough effect in the signal ratio; the % refers to the signal ratio; note: potency is the fitted concentration of half-maximal effect)
# Outline: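 Quantitative HTS in HepG2 cells stably expressing an ARE-beta-lactamase reporter; 16 h compound exposure at 37 C, followed by 2 h room-temperature incubation with LiveBLAzer B/G FRET substrate and fluorescence measurement.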
# [6] = qHTS assay for small molecule activators of the nuclear factor-kappa B (NF-kB) signaling pathway (AID 651749; active = well fitted activation curve with a large enough effect in the signal ratio; the % refers to the signal ratio; note: series mostly up to about 77 µM); conditions: NF-kB-bla ME-180 cells, beta-lactamase FRET ratio, 16 h; activation: stronger effect = higher value
# Outline: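 Readout: beta-lactamase reporter driven by an NF-kB response element, detected fluorescently as loss of FRET. Cells were the ME-180 line, treated 16 hr at 37C with pin-transferred compound.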
# [7] = qHTS assay for small molecule activators of the human pregnane X receptor (PXR) signaling pathway (AID 720659; call rule not given here)
# [8] = target: Bile acid receptor (Homo sapiens) (UniProt Q96RI1); experiment: qHTS assay for small molecule antagonists of farnesoid X receptor signaling (AID 588526)
# Chain of Bile acid receptor (Homo sapiens) (Q96RI1 whole entry, looked up): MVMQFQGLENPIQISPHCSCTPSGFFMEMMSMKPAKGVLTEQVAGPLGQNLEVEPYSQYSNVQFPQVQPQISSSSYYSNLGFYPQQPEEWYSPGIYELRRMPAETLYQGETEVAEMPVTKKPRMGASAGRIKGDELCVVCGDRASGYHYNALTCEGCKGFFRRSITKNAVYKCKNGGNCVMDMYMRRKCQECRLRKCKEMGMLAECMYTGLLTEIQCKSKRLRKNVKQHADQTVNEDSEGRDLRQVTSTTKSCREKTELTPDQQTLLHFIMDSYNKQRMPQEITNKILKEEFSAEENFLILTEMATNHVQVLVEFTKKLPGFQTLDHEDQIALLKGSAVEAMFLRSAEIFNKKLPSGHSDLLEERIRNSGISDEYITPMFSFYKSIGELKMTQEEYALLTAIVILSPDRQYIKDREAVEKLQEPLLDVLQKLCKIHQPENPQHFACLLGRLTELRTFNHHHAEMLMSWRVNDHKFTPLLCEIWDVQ
# Outline: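 Beta-lactamase reporter antagonist mode: HEK293T FXR-UAS-bla cells, titrated compound, CDCA stimulation, 16 h 37 C, CCF4 dye 2 h RT. Data normalized to CDCA 50 uM and DMSO; Hill-fit IC50.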
# [9] = target: Thyroid hormone receptor beta (Homo sapiens) (UniProt P10828); experiment: qHTS assay for small molecule antagonists of thyroid hormone receptor beta signaling (AID 588547; active = well fitted inhibition curve with a large enough effect in the signal ratio, with a control signal flat, not every such curve was filed as active; the % refers to the signal ratio;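 note: cells stimulated with 0.4 nM T3 agonist during compound exposure; series mostly up to about 77 µM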); conditions: TR-UAS-bla HEK293, beta-lactamase ratio, antagonist mode, 18 h
# Chain of Thyroid hormone receptor beta (Homo sapiens) (P10828 whole entry, looked up): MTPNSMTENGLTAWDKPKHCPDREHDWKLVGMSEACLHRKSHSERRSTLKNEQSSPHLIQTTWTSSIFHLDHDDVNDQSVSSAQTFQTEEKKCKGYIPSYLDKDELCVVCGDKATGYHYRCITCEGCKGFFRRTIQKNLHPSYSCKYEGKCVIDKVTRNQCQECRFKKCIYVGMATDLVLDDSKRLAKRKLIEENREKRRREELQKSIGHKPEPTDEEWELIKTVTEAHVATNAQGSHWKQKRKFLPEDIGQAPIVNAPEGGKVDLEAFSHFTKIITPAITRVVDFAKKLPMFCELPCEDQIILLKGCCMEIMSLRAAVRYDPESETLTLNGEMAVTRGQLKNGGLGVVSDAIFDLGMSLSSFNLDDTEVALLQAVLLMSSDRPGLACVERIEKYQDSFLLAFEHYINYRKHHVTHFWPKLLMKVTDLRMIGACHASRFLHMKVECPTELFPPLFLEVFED
# Outline: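 Inhibition of T3-driven (0.4nM final) beta-lactamase reporter activity was measured over 0.59 nM to 92 uM compound after 18 h at 37 C. The cells were GripTite HEK293 TR-UAS-bla in charcoal/dextran-stripped serum, with CCF4 ratio read-out and IC50 from Hill fits.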
# [10] = target: Bile acid receptor (Homo sapiens) (UniProt Q96RI1); experiment: qHTS assay for small molecule agonists of farnesoid X receptor signaling (AID 588527); conditions: HEK293T FXR-UAS-bla, beta-lactamase ratio, 16 h; activation: stronger effect = higher value; note: series mostly up to about 77 µM
# Outline: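 FXR-UAS-bla HEK293T cells (10% dialyzed FBS) preincubated 5-7 h at 37 C, then compounds at up to 92 uM for 16 h at 37 C. CCF4 beta-lactamase read-out after 2 h RT. Normalized to chenodeoxycholic acid (100 uM) and DMSO; Hill fit gave EC50 and efficacy.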
SMILES,Potency [1],activation [2],Potency [3],Potency [4],Potency [5],activation [6],outcome [7],Potency [8],activity change % (negative = inhibition) [9],activation [10]
CC(C)(c1ccccc1)c1cc(-n2nc3ccccc3n2)c(O)c(C(C)(C)c2ccccc2)c1,inactive,-6.85%,inactive,inactive,61.1 µM (active),0.903%,inactive,,,
Clc1ccc(C(Cl)(Cl)Cl)cc1,inactive,,inactive,,,,inactive,inactive,-0.364%,
CCOC(=O)Nc1cccc(OC(=O)Nc2ccccc2)c1,inactive,-3.53%,inactive,inactive,24.3 µM (active),0.127%,,,5.59%,
O=c1[nH]c2ccccc2c(=O)o1,inactive,,inactive,inactive,inactive,-0.747%,inactive,,-10.7%,
CCOS(=O)(=O)OCC,inactive,-9.13%,inactive,inactive,inactive,,inactive,,3.34%,
Cc1c(COC(=O)C2C(/C=C(\Cl)C(F)(F)F)C2(C)C)cccc1-c1ccccc1 (centres undefined),inactive,,,inactive,,1.42%,,inactive,,2.08%
CCNc1nc(NCC)nc(SC)n1,inactive,-3.89%,inactive,,,0.586%,inactive,,,
O=P(O)(O)CCCl,inactive,,,inactive,inactive,1.25% and -0.207%,inactive,inactive,,4.97% and -5.97%
CN(C)c1nc(=O)n(C2CCCCC2)c(=O)n1C,inactive,,,,inactive,,inactive,inactive,-5.49%,-1.35%
COP(=S)(OC)Oc1nc(Cl)c(Cl)cc1Cl,inactive,1.34%,inactive,,27.3 µM (active),,inactive,inactive,,0.351%
Nc1nc(N)nc(Cl)n1,inactive,-0.33% and 1.13%,inactive,,inactive,,inactive,,-10% and 5.94% and 4.29%,
